Data on 75 compounds can be found in ChEMBL document CHEMBL3988442, “University of Dundee, Small-Polar-MMV Screening Library” (2021).

Hit rate of the full screen: of about 48,000 compounds, about 13,000 (27%) showed an effect of 50% or more. Some of the results follow.

This assay has as its system Wolbachia pipientis. The assay is described as follows: Anti-Wolbachia Cell-Based Screen. The format is functional. More on the design: scale not given: in the data most compounds retested in dose-response had high values. As to conditions: 5 µM.
`CS(=O)(=O)N1C[C@H](C(=O)Nc2cccnc2)[C@@H]2CCO[C@@H]2C1.O=C(O)C(F)(F)F`: the “Percent Effect” value was -6.028%. For the compound `CS(=O)(=O)NCCNC(=O)c1cnc(-c2ccccc2)nc1`, the “Percent Effect” value is on record as 5.162%. In the case of `CCN1CCC2(CC1)CC(NC(=O)c1c[nH]cn1)c1ccccc1O2` (stereo not given), the “Percent Effect” value was -7.488%. The figure for `CC1CN(Cc2cccc(CN)c2)CCO1` (stereo not given) is -7.811%; for `COc1ccc(CCN2CCCC(Cn3nc(C)nc3C)C2)cc1` (stereo not given) it is 9.645%; for `Cc1ccccc1CN1CCC2(CC1)CN(S(=O)(=O)c1ccccc1)C2.O=C(O)C(F)(F)F` it is -17.23%.

With `Cc1cc(F)ccc1NS(=O)(=O)c1cc2c(c(C(=O)O)c1)OCCO2`, the “Percent Effect” value is reported as 118%.

For the compound `Cc1noc(C)c1CN1CCC2(COCc3cnc(N(C)C)nc32)C1.O=C(O)C(F)(F)F` (stereo not given), the “Percent Effect” value is -6.223%. For `CC(O)CC(C)(C)CNC(=O)Nc1cnn(-c2ccccc2F)c1` (stereo not given) the value was -9.575%.

Regarding `Cn1cnc(S(=O)(=O)N2C[C@H](OCC3CC3)[C@H]3OCCC[C@H]32)c1.O=C(O)C(F)(F)F`, the “Percent Effect” value is -7.803%. For `COC(=O)c1cc2n(n1)CCCN(C(=O)Cc1c[nH]c3ccccc13)C2` the value was -8.312%. Consider `CCc1nc(C2CCCN(C(=O)CCn3ccccc3=O)C2)no1` (stereo not given), for which the “Percent Effect” value is given as -2.479%. The figure for `COc1ccccc1N(C)Cc1nc2c(cnn2C)c(=O)[nH]1` is -7.278%; for `NCC1Cc2cc(-c3nccc(N4CCC(O)CC4)n3)cc(F)c2O1` (stereo not given) it is -9.833%. The figure for `CNC(=O)N1CCc2nc(C(=O)Nc3cccnc3)sc2CC1` is -5.762%. For `Cc1oc(CNC(=O)Cc2ccc3ccccc3c2)cc1C(=O)O` the value was -0.3002%. For the compound `C=C(C)COc1cccc(C(=O)N2CCC3(CCOCC3)CC2)c1`, the “Percent Effect” value was 0.8095%.

Turning to `Cc1ccc(-c2nc(CNC3CCc4ncnn4C3)co2)c(C)c1` (stereo not given), the “Percent Effect” value is on record as -0.6319%.

As for `O=C(O)C(F)(F)F.O=C(O)C(F)(F)F.c1cc(CN2C[C@@H]3OCCN(CC4CC4)[C@@H]3C2)n[nH]1`, the “Percent Effect” value is 105.8%. For `CC1(C)CC(N2Cc3nc(N4CCOCC4)ncc3C2=O)CC(C)(C)N1` the value was 10.47%; for `CC(C)(CNc1ccc(S(=O)(=O)C(F)F)cc1)N1CCOCC1`, 2.444%. The figure for `CC(=O)N(C)Cc1ncn2c1CN(C(=O)C1CCCO1)CCC2` (stereo not given) is 106.4%; for `Cc1c(F)cc(C(=O)NCC(F)(F)F)cc1NCC(=O)N(C)C` it is 4.918%; for `COC(=O)NCCCn1ccnc1-c1ccccc1` it is 181.6%.

In the case of `CC(C)(O)CCc1cccc(C(=O)N2CCC[C@H]2C(N)=O)c1`, the “Percent Effect” value is reported as 102.3%. For `CCCS(=O)(=O)N1CCN(c2cc(-n3cccc3)nc(C)n2)CC1` the value was 64.17%; for `COc1ncccc1NC(=O)N1CCOCC1C` (stereo not given), 13.85%; for `O=C(c1ccc(Cl)cc1)N1CCC(N2CCNC2=O)CC1`, 109.7%. For `Cc1[nH]ccc1C(=O)N1CCC2(CC1)c1nc[nH]c1CCN2S(C)(=O)=O` the value was -18.24%; for `CCn1cc(CN2CCCN(C(=O)CCc3ccncc3)CC2)cn1`, -3.575%; for `O=C(CCN1CCCO1)N1CC[C@@H](CNC(=O)N2CCCC2)[C@H](O)C1`, 5.965%. On to `CNC(=O)c1ccc(C(=O)N2CCC(Nc3cccnn3)CC2)cn1`, for which the “Percent Effect” value is on record as 119%. For `CCOC(=O)Cn1ccc2cc(NC(=O)N3CCSCC3)ccc21` the value was -0.3314%. For `CC(C)N1CCC(C(=O)N2CCCN(c3ccccc3)CC2)CC1` the value was 106.5%; for `CCc1nc(C2CCCN2C(=O)CCc2nc(C3CC3)no2)no1` (stereo not given), 115.8%; for `O=C(NC[C@H]1OC[C@@H]2CCN(Cc3ccco3)C[C@@H]21)c1ccsc1.O=C(O)C(F)(F)F`, 14.6%. Turning to `CC(NC(=O)c1ccoc1)C(=O)N(C)Cc1ccsc1` (stereo not given), the “Percent Effect” value is reported as 8.82%. The figure for `CC(=O)N1CCC(NC2(Cc3cc(CN(C)C)on3)COC2)CC1` is -3.87%; for `COc1ccc(COCC(O)CNC(=O)c2cccnc2)cc1` (stereo not given) it is 15.02%; for `COc1ccc2c(c1)C(NCCc1ncc(C)s1)CCCO2` (stereo not given) it is 17.43%. As for `COCCOCCC(=O)N1CCC(c2ccccc2C)C1` (stereo not given), the “Percent Effect” value was determined as -9.058%. Consider `O=C(c1ccnnc1)N1C[C@@H](OCC2CCOCC2)[C@H]2OCCC[C@H]21`, for which the “Percent Effect” value was -2.354%. For `Cc1nn(C)cc1C(C)Nc1ncnc2sccc12` (stereo not given) the value was -14.94%. Regarding `CCOC(=O)Cc1csc(NC(=O)c2ccc(=O)[nH]n2)n1`, the “Percent Effect” value was found to be 95.75%. The figure for `CC(C)c1noc(CCC(=O)N(CC2CCOC2)C2CC2)n1` (stereo not given) is 6.067%. For `CC1(c2[nH]ncc2C(N)=O)CCN(S(=O)(=O)c2ccccc2)CC1` the value was 129%. Turning to `CCOc1ccc(NC(=O)c2ccc(C#N)cc2C)cc1CO`, the “Percent Effect” value is on record as -12.77%. For `Cc1cncc(C(=O)N2CCOc3nc(C)ccc32)c1` the value was 1.683%. For `CC(C)(C)c1cn2nc(N3CCOC(Cn4cncn4)C3)sc2n1` (stereo not given) the value was 9.569%. The figure for `COc1ccc(CNC(=O)CNc2cc3c(cc2Cl)OCCCO3)cc1` is 0.3306%; for `CC(O)c1cn(CC2CCN(C(=O)c3cccc(N(C)C)c3)CC2)nn1` (stereo not given) it is -11.02%. Regarding `CN(C)CCOCC1CN(C(=O)c2cccnc2)Cc2ccnn2C1` (stereo not given), the “Percent Effect” value stood at -7.083%. As to `CN(Cc1ccsc1)C(=O)c1cc(S(=O)(=O)N(C)C)ccc1Cl`, the “Percent Effect” value is on record as 5.417%. On to `O=C(O)c1cccnc1CN1CCOc2ccccc2C1`, for which the “Percent Effect” value is -4.779%. The figure for `COc1cccc2c1OCC(Cc1cc(C(N)=O)ccn1)C2` (stereo not given) is 86.97%. The figure for `COc1cccc2c1OCC(CNC(=O)CCCN1CCOCC1)C2` (stereo not given) is 2.111%. As to `Cn1nc(Cn2cccn2)c2c1CN(C1CCOC1)C2.O=C(O)C(F)(F)F` (stereo not given), the “Percent Effect” value was -10.84%. The figure for `CC(C)c1nnc2n1CCN(C(=O)c1ccc(OCC3CC3)cc1)C2` is 5.374%; for `Cc1nc[nH]c1CN1C[C@@H]2CC[C@H](C1)N(C(=O)CCc1cnn(C)c1)C2` it is -6.684%. For `COc1cccc(CC2CCCN2CC(N)=O)c1` (stereo not given) the value was 14.09%. For `CCCn1cnnc1CN(C)C(=O)C1CCCN(C2CCN(C)CC2)C1` (stereo not given) the value was 120.4%.

`CC(C)C1CCCN1C(=O)c1ccc(-n2ncc(C#N)c2N)cc1` (stereo not given): the “Percent Effect” value is listed as -2.457%.

Take `CCn1ccnc1CN(C)c1cc(OC)ncn1`: the “Percent Effect” value is given as 2.5%. For `Cc1cccc(OCC2CCCN(C(=O)CN(C)C3CCNCC3)C2)c1` (stereo not given) the value was -1.159%. The figure for `CC(C)OCCN1CCC(Nc2ncc(Br)cn2)CC1` is 82.04%; for `CCN(CCNCc1ccc(C#N)cc1)C1CC1` it is -16.49%; for `CCCSc1ncccc1C(=O)NCc1ccc(N(C)C)cc1` it is 112.3%. On to `CSc1ccc2cc(CN(C)CCc3cn[nH]c3)c(=O)[nH]c2c1`, for which the “Percent Effect” value stood at 4.017%. The figure for `Cc1oncc1C(=O)N1CC[C@H]2[C@H]1CCN2S(C)(=O)=O` is 102.2%. With `CCOc1ccccc1OC1CCN(C(=O)c2nc(=O)[nH][nH]2)CC1`, the “Percent Effect” value was determined as -16.56%. The figure for `CCN(CC)S(=O)(=O)c1ccc(CCC(=O)NCc2cc(C)on2)cc1` is 7.778%; for `CCN(Cc1nccn1C)C(=O)c1ccc(NCC(C)C)nc1` it is -32.37%. The figure for `CCc1nc(C2CCCN2C(=O)CCc2nc(C(C)(C)C)no2)no1` (stereo not given) is 121.6%. For `O=C(CNc1cccc(CC(F)(F)F)c1)NCc1ccco1` the value was 5.703%. For the compound `Cc1c(C)n(CC(O)CN2CCN(CCO)CC2)c2c(Cl)cccc12.Cl` (stereo not given), the “Percent Effect” value is on record as 3.197%.
